{"source": "the supplement of paper PMC10849652", "note": "About 7,900 targets were measured; listed, in parts, are those with a hit and a random draw of the rest. About 0.6% of all pairs of compound and target were hits. Values without a mark were called inactive."}
{"compound": "CC1=C(SC2=C1C(=N[C@H](C3=NN=C(N32)C)CC(=O)N)C4=CC=C(C=C4)Cl)C", "assay": "log2 fold change, soluble protein after heating vs DMSO (PISA); higher = thermal stabilisation; K562 cells, 10 uM, 30 min; active = over 0.2 and 3.5 SD of the protein, either way, in both replicates (recomputed)", "summary_of_the_method": "(§1)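 Soluble protein was quantified by TMTpro 16plex LC-MS/MS after channel sums were equalised. It was obtained as the supernatant after 21,000xg for 90 min from pooled aliquots of K562 cells (2×10^6 cells/mL, 10 μM compound, 30 min) heated for 3 min across 48°C-58°C and extracted in PBS with 0.5% NP-40 at 4°C. Thermal stability values are relative to control samples and come from duplicates. They are given as log2 fold changes.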"}
{"target": "WASH2P (UniProt Q6VEQ5)", "log2 fold change": -0.015}
{"target": "UBIAD1 (UniProt Q9Y5Z9)", "log2 fold change": 0.029}
{"target": "TRIM44 (UniProt Q96DX7)", "sequence (Q96DX7 whole entry, looked up)": "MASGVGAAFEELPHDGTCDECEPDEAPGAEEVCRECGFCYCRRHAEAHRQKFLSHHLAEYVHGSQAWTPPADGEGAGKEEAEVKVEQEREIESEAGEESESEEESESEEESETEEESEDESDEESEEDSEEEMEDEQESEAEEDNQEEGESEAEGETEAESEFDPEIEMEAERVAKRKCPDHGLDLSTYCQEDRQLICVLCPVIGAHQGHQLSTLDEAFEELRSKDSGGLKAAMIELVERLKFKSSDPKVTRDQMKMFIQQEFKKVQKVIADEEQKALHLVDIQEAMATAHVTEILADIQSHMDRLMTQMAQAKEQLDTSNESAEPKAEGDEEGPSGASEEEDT", "log2 fold change": 0.008}
{"target": "TMEM189-UBE2V1 (UniProt I3L0A0)", "log2 fold change": 0.02}
{"target": "TNFRSF10A (UniProt O00220)", "sequence (O00220 whole entry, looked up)": "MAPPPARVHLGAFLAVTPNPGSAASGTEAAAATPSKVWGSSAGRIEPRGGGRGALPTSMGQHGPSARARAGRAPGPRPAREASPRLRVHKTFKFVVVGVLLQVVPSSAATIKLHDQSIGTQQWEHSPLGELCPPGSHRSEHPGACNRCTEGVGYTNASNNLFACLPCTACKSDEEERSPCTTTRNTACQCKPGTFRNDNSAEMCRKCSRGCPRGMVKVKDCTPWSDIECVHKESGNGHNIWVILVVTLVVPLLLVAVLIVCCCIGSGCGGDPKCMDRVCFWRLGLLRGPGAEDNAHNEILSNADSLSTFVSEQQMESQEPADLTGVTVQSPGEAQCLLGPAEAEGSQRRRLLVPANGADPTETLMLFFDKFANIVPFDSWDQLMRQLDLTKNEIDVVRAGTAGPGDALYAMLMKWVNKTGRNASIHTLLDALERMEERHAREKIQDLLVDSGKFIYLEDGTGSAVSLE", "log2 fold change": 0.006}
{"target": "USO1 isoform 2 (UniProt O60763)", "log2 fold change": 0.012}
{"target": "WDR7 (UniProt Q9Y4E6)", "log2 fold change": 0.013}
{"target": "TMEM177 (UniProt Q53S58)", "sequence (Q53S58 whole entry, looked up)": "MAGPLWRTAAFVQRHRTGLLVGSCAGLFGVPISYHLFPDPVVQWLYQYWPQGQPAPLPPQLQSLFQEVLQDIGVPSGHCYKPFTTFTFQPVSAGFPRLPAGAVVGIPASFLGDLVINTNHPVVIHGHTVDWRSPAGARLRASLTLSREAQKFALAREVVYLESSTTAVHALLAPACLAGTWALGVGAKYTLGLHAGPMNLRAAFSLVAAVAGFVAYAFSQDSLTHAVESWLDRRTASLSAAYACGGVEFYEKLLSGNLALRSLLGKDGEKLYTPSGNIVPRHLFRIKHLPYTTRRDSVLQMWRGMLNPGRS", "log2 fold change": -0.01}
{"target": "UBE3D (UniProt Q7Z6J8)", "sequence (Q7Z6J8 whole entry, looked up)": "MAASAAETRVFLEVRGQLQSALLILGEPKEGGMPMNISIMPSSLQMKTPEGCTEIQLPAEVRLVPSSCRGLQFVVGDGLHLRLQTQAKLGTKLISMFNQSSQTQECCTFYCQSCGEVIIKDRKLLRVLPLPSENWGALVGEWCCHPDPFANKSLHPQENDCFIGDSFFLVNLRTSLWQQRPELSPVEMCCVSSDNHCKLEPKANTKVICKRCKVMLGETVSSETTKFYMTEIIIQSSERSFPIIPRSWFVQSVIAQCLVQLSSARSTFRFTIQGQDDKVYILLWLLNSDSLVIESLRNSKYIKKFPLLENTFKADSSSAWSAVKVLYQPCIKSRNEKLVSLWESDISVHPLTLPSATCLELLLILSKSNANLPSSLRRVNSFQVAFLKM", "log2 fold change": 0.057}
{"target": "UHRF1BP1 (UniProt Q6BDS2)", "log2 fold change": 0.109}
{"target": "TRMT10C (UniProt Q7L0Y3)", "sequence (Q7L0Y3 whole entry, looked up)": "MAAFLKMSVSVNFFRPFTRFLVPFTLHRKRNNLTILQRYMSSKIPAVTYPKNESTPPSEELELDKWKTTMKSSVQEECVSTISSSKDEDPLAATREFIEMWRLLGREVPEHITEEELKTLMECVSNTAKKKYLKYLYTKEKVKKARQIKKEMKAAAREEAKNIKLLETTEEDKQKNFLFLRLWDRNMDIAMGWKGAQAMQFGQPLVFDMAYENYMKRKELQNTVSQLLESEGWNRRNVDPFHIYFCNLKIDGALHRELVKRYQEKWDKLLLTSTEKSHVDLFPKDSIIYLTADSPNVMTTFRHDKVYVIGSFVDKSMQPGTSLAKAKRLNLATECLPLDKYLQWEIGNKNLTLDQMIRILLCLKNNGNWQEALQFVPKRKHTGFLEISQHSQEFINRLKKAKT", "log2 fold change": 0.029}
{"target": "TNFAIP8 isoform 4 (UniProt O95379)", "log2 fold change": 0.026}
{"target": "UBXN8 (UniProt O00124)", "sequence (O00124 whole entry, looked up)": "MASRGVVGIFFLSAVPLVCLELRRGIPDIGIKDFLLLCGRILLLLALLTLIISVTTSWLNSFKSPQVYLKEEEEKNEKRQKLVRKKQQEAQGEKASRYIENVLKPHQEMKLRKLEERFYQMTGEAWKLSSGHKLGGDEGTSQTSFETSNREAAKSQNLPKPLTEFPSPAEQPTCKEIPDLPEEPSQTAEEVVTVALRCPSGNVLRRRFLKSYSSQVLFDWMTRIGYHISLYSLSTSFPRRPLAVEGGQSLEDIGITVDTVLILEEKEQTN", "log2 fold change": -0.074}
{"target": "TRABD (UniProt Q9H4I3)", "sequence (Q9H4I3 whole entry, looked up)": "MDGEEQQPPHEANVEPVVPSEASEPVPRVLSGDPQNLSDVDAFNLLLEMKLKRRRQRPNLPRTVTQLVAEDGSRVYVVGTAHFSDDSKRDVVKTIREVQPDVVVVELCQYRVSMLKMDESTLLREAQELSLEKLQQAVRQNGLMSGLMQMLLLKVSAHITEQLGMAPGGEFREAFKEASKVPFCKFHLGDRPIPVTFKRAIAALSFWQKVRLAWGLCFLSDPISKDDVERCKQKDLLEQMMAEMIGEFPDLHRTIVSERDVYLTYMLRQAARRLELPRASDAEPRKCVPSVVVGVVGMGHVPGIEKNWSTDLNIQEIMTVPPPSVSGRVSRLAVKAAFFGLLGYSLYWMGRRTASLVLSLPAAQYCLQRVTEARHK", "log2 fold change": -0.034}
{"target": "UBE2J2 isoform 3 (UniProt Q8N2K1)", "log2 fold change": 0.078}
{"target": "TPM2 (UniProt P07951)", "log2 fold change": -0.117}
{"target": "WDR47 (UniProt O94967)", "log2 fold change": 0.004}
{"target": "UCHL5 (UniProt Q9Y5K5)", "log2 fold change": 0.004}
{"target": "UFM1 (UniProt P61960)", "sequence (P61960 whole entry, looked up)": "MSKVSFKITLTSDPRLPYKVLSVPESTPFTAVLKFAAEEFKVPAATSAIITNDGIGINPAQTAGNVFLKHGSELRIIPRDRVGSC", "log2 fold change": 0.363}
{"target": "WDR4 (UniProt P57081)", "log2 fold change": 0.048}
{"target": "VRK1 (UniProt Q99986)", "sequence (Q99986 whole entry, looked up)": "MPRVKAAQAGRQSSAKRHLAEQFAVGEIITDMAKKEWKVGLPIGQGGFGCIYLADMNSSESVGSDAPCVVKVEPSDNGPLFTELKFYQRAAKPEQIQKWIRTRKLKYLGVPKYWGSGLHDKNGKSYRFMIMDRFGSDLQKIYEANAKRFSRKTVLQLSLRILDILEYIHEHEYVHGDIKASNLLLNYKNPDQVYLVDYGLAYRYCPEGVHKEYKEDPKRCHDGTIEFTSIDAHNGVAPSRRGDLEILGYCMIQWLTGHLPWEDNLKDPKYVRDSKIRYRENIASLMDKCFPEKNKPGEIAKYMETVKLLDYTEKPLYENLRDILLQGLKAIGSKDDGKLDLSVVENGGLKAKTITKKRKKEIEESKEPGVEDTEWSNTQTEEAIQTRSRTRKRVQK", "log2 fold change": 0.02}
{"target": "TMEM263 (UniProt Q8WUH6)", "log2 fold change": 0.047}
{"target": "UGDH (UniProt O60701)", "sequence (O60701 whole entry, looked up)": "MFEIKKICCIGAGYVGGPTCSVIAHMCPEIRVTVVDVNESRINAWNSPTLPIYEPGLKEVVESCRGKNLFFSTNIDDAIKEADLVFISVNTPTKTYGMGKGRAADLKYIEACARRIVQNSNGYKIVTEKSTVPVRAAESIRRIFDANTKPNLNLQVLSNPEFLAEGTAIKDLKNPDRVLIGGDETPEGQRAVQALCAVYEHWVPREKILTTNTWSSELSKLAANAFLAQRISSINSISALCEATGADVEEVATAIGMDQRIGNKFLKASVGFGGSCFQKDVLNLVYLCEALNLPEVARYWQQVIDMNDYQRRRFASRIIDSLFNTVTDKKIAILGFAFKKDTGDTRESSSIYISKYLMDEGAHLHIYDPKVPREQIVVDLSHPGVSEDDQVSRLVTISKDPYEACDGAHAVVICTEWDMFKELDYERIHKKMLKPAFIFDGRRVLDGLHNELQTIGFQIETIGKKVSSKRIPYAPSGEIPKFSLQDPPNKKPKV", "log2 fold change": 0.052}
{"target": "UTP4 (UniProt Q969X6)", "log2 fold change": 0.039}
{"target": "WEE1 (UniProt P30291)", "sequence (P30291 whole entry, looked up)": "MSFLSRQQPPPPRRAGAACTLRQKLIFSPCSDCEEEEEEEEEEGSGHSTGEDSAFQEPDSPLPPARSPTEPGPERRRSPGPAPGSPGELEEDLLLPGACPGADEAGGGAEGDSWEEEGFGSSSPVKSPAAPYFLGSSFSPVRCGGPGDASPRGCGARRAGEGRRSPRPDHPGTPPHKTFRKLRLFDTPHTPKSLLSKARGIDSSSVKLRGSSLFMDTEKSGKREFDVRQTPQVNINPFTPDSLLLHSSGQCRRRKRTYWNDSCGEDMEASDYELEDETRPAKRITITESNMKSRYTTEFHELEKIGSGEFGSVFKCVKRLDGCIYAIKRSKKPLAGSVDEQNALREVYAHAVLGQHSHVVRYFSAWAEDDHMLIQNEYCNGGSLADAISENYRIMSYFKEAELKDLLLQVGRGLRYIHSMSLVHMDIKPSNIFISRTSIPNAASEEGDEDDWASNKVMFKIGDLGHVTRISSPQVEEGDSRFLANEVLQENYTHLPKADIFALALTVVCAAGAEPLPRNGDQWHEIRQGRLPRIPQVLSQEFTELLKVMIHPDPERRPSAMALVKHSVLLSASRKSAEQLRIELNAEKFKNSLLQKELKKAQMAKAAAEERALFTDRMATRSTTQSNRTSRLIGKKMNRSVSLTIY", "log2 fold change": -0.031}
{"target": "VPS33A (UniProt Q96AX1)", "sequence (Q96AX1 whole entry, looked up)": "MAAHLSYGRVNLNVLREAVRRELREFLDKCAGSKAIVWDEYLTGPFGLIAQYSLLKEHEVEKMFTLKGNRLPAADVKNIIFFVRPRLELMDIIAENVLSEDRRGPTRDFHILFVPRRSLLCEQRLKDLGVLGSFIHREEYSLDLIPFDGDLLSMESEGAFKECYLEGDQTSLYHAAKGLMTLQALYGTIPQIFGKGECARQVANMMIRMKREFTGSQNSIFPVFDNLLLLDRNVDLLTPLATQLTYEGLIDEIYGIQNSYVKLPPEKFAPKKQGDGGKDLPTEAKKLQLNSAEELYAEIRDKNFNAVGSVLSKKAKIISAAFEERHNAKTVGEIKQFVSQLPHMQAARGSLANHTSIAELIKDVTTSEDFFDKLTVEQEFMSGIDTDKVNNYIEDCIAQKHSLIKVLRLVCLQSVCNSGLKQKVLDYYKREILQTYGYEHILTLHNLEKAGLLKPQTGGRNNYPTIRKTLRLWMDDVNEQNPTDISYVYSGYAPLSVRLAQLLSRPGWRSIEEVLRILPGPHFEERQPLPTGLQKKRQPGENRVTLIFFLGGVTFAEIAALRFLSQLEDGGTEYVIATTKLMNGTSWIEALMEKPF", "log2 fold change": 0.053}
{"target": "VPS11 (UniProt Q9H270)", "log2 fold change": 0.014}
{"target": "VPS39 (UniProt Q96JC1)", "log2 fold change": 0.018}
{"target": "TMEM87B (UniProt Q96K49)", "log2 fold change": 0.083}
{"target": "TMEM192 (UniProt Q8IY95)", "log2 fold change": -0.03}
{"target": "WDR43 (UniProt Q15061)", "log2 fold change": 0.027}
{"compound": "CC1=C2C(=CC=C1)N=C(N(C2=O)C3=CC=CC=C3C)CN4C=NC5=C(N=CN=C54)N", "assay": "log2 fold change, soluble protein after heating vs DMSO (PISA); higher = thermal stabilisation; K562 cells, 10 uM, 30 min; active = over 0.2 and 3.5 SD of the protein, either way, in both replicates (recomputed)", "summary_of_the_method": "as §1"}
{"target": "WASH2P (UniProt Q6VEQ5)", "log2 fold change": 0.026}
{"target": "UBIAD1 (UniProt Q9Y5Z9)", "log2 fold change": 0.068}
{"target": "TRIM44 (UniProt Q96DX7)", "log2 fold change": -0.002}
{"target": "TMEM189-UBE2V1 (UniProt I3L0A0)", "log2 fold change": 0.102}
{"target": "TNFRSF10A (UniProt O00220)", "log2 fold change": -0.058}
{"target": "USO1 isoform 2 (UniProt O60763)", "log2 fold change": 0.028}
{"target": "WDR7 (UniProt Q9Y4E6)", "log2 fold change": -0.068}
{"target": "TMEM177 (UniProt Q53S58)", "log2 fold change": -0.164}
{"target": "UBE3D (UniProt Q7Z6J8)", "log2 fold change": 0.001}
{"target": "UHRF1BP1 (UniProt Q6BDS2)", "log2 fold change": 0.006}
{"target": "TRMT10C (UniProt Q7L0Y3)", "log2 fold change": 0.085}
{"target": "TNFAIP8 isoform 4 (UniProt O95379)", "log2 fold change": 0.02}
{"target": "UBXN8 (UniProt O00124)", "log2 fold change": 0.192}
{"target": "TRABD (UniProt Q9H4I3)", "log2 fold change": -0.054}
{"target": "UBE2J2 isoform 3 (UniProt Q8N2K1)", "log2 fold change": -0.106}
{"target": "TPM2 (UniProt P07951)", "log2 fold change": -0.195}
{"target": "WDR47 (UniProt O94967)", "log2 fold change": -0.042}
{"target": "UCHL5 (UniProt Q9Y5K5)", "log2 fold change": 0.043}
{"target": "UFM1 (UniProt P61960)", "log2 fold change": 0.049}
{"target": "WDR4 (UniProt P57081)", "log2 fold change": -0.004}
{"target": "VRK1 (UniProt Q99986)", "log2 fold change": 0.178}
{"target": "TMEM263 (UniProt Q8WUH6)", "log2 fold change": 0.156}
{"target": "UGDH (UniProt O60701)", "log2 fold change": 0.103}
{"target": "UTP4 (UniProt Q969X6)", "log2 fold change": -0.044}
{"target": "WEE1 (UniProt P30291)", "log2 fold change": -0.059}
{"target": "VPS33A (UniProt Q96AX1)", "log2 fold change": 0.147}
{"target": "VPS11 (UniProt Q9H270)", "log2 fold change": 0.118}
{"target": "VPS39 (UniProt Q96JC1)", "log2 fold change": 0.071}
{"target": "TMEM87B (UniProt Q96K49)", "log2 fold change": -0.031}
{"target": "TMEM192 (UniProt Q8IY95)", "log2 fold change": 0.018}
{"target": "WDR43 (UniProt Q15061)", "log2 fold change": 0.009}
{"compound": "Cc1sc2c(c1C)C(c1ccc(Cl)cc1)=N[C@@H](CC(=O)OC(C)(C)C)c1nnc(C)n1-2", "assay": "log2 fold change, soluble protein after heating vs DMSO (PISA); higher = thermal stabilisation; K562 cells, 10 uM, 30 min; active = over 0.2 and 3.5 SD of the protein, either way, in both replicates (recomputed)", "summary_of_the_method": "as §1"}
{"target": "WASH2P (UniProt Q6VEQ5)", "log2 fold change": 0.041}
{"target": "UBIAD1 (UniProt Q9Y5Z9)", "log2 fold change": -0.074}
{"target": "TRIM44 (UniProt Q96DX7)", "log2 fold change": -0.006}
{"target": "TMEM189-UBE2V1 (UniProt I3L0A0)", "log2 fold change": -0.02}
{"target": "TNFRSF10A (UniProt O00220)", "log2 fold change": 0.024}
{"target": "USO1 isoform 2 (UniProt O60763)", "log2 fold change": 0.012}
{"target": "WDR7 (UniProt Q9Y4E6)", "log2 fold change": -0.131}
{"target": "TMEM177 (UniProt Q53S58)", "log2 fold change": -0.001}
{"target": "UBE3D (UniProt Q7Z6J8)", "log2 fold change": -0.051}
{"target": "UHRF1BP1 (UniProt Q6BDS2)", "log2 fold change": -0.001}
{"target": "TRMT10C (UniProt Q7L0Y3)", "log2 fold change": 0.005}
{"target": "TNFAIP8 isoform 4 (UniProt O95379)", "log2 fold change": -0.042}
{"target": "UBXN8 (UniProt O00124)", "log2 fold change": 0.099}
{"target": "TRABD (UniProt Q9H4I3)", "log2 fold change": 0.027}
{"target": "UBE2J2 isoform 3 (UniProt Q8N2K1)", "log2 fold change": -0.014}
{"target": "TPM2 (UniProt P07951)", "log2 fold change": -0.017}
{"target": "WDR47 (UniProt O94967)", "log2 fold change": -0.031}
{"target": "UCHL5 (UniProt Q9Y5K5)", "log2 fold change": 0.027}
{"target": "UFM1 (UniProt P61960)", "log2 fold change": -0.164}
{"target": "WDR4 (UniProt P57081)", "log2 fold change": -0.025}
{"target": "VRK1 (UniProt Q99986)", "log2 fold change": -0.019}
{"target": "TMEM263 (UniProt Q8WUH6)", "log2 fold change": -0.072}
{"target": "UGDH (UniProt O60701)", "log2 fold change": -0.04}
{"target": "UTP4 (UniProt Q969X6)", "log2 fold change": 0.004}
{"target": "WEE1 (UniProt P30291)", "log2 fold change": 0.132}
{"target": "VPS33A (UniProt Q96AX1)", "log2 fold change": 0.059}
{"target": "VPS11 (UniProt Q9H270)", "log2 fold change": -0.001}
{"target": "VPS39 (UniProt Q96JC1)", "log2 fold change": -0.009}
{"target": "TMEM87B (UniProt Q96K49)", "log2 fold change": -0.036}
{"target": "TMEM192 (UniProt Q8IY95)", "log2 fold change": -0.024}
{"target": "WDR43 (UniProt Q15061)", "log2 fold change": -0.009}
